In PubChem BioAssay:

assay: small-molecule microarray binders of probe aLefty2, primary screen, biochemical, biotinylated probe, 635/667 nm fluorescence (AID 1094); conditions: higher = more signal;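 also: score merges spot fluorescence near 667 nm with spot signal-to-noise ratio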

SMILES | composite z-score
CCOC(=O)C1=CCC(c2ccc(C)cc2)N(S(=O)(=O)c2ccc(C)cc2)C1 (stereo not given) | 0.0283
CN(C)CCCNC(=O)[C@@]1(c2ccc([N+](=O)[O-])cc2)CC(=O)N(C2CCCCC2)[C@@H]1c1ccc(CO)cc1 | -0.0259
CC(=O)N1Cc2ccccc2C[C@@]2(COC(c3ccc(OCCCO)cc3)=N2)C1=O | 0.518
COCCOC(=O)N1C(=O)[C@@]2(c3cc(C#CC4=CCCCC4)ccc31)[C@H](C(=O)Nc1nc3ccccc3s1)[C@H]1C(=O)O[C@H](c3ccccc3)[C@H](c3ccccc3)N1[C@@H]2c1ccc(OCCO)cc1 | -0.119
C=CC[C@]1(C(=O)N2CCCCC2)N=C(c2ccc(OCCCO)cc2)O[C@H]1c1ccccc1 | 0.495
O=C1NCC(=O)N2[C@@H]1C[C@@H](C(=O)O)[C@H]2c1cccc(OCCO)c1 | 1.81
O=C1O[C@H](c2ccccc2)[C@H](c2ccccc2)N2[C@H]1[C@@H](C(=O)O)[C@]1(C(=O)Nc3ccc(C#CCCO)cc31)[C@H]2c1ccc(O)cc1 | 0.541
C=CCOC(=O)[C@H]1[C@@H]2C(=O)O[C@@H](c3ccccc3)[C@@H](c3ccccc3)N2[C@@H](c2ccc(OCCOC(=O)[C@@H]3C[C@@H]4C(=O)N[C@@H](CCCCN(C)C)C(=O)N4[C@@H]3c3ccc(O)cc3)cc2)[C@]12C(=O)Nc1ccc(I)cc12 | -0.0823
CC(C)(C)OC(=O)CC[C@]12N=C(c3ccc(OCCCO)cc3)O[C@H]1c1ccccc1N(CCS(=O)(=O)c1ccccc1)C2=O | 0.101
CN(C)C(=O)[C@@]1(Cc2ccccc2CN=[N+]=[N-])N=C(c2ccc(OCCCO)cc2)O[C@H]1c1ccccc1 | 0.0561
